In PubChem BioAssay (Tox21) one finds Potency data, which are given here for 56 compounds.

A short description of assay [1]: cAMP Responsive Elements (CRE) small molecule antagonists, cell-based qHTS assay: qHTS cell viability counter screen (AID 2060913). Also: nearly all actives have a fitted effect of over 40% in size. The essentials:
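Viability of NKH477-stimulated (0.25 uM final) CRE-bla HEK293T cells is measured by CellTiter-Glo luminescence following 3 hrs compound exposure at 37 C.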
(qHTS replaces the single test concentration by a dilution series.)

Assay [2] is described as follows: cAMP Responsive Elements (CRE) small molecule agonists, cell-based qHTS assay: qHTS cell viability counter screen (AID 2060914).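 Also: viability read after 3 h of compound exposure; nearly all actives have a fitted effect of over 50% in size.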 An outline of the steps:
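CRE-bla HEK 293T cells, plated 18 h at 37 °C, were exposed to compounds for 3 h at 37 °C/5% CO2. Viability was then measured in the same wells by CellTiter-Glo luminescence after 30 min at room temperature.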

Inconclusive results are not listed. Where a call stands in place of a potency, no number is given. Active and inactive are the calls of the source. Calls follow the shape of the dose curve; as a rule, active = well fitted cell-killing curve with a large enough effect in the repeat runs; inconclusive = weak or mixed curves, or effect the other way; inactive = flat fitted curve, though single readings scatter.

For `CCCCOC(=O)CCS`, the Potency entry in assay [1] and in assay [2] was “inactive” in each case.

`O[C@@H](c1cc(C(F)(F)F)nc2c(C(F)(F)F)cccc12)[C@H]1CCCCN1`: the Potency result in assay [1] and in assay [2] was “inactive” in each case.

Take `CN[C@H]1CC[C@@H](c2ccc(Cl)c(Cl)c2)c2ccc(S(N)(=O)=O)cc21`: the Potency result in assay [1] and in assay [2] was “inactive” throughout.

`CN1CCN(C(=O)C2CCCCC2)CC1`: the Potency entry in assay [1] and in assay [2] was “inactive” each time.

As to `CCCCCCCCCO`, the Potency result in assay [1] and in assay [2] was “inactive” throughout.

With `CC(C)COC(=O)/C=C/c1ccccc1`, the Potency entry in assay [1] and in assay [2] was “inactive” each time.

Take `O=C(O)CNC(=O)c1ccccc1`: the Potency result in assay [1] and in assay [2] was “inactive” in each case.

Turning to `CC(C)OC(=O)CCCCC(=O)OC(C)C`, the Potency result in assay [1] and in assay [2] was “inactive” each time.

Turning to `C=C(C)C(=O)OCCOc1ccccc1`, the Potency entry in assay [1] and in assay [2] was “inactive” throughout.

As for `COCCOC(=O)CC#N`, the Potency entry in assay [1] and in assay [2] was “inactive” each time.

Turning to `COCCOCCOCCOCCOCCO`, the Potency result in assay [1] and in assay [2] was “inactive” in each case.

Regarding `Cc1ccc(O)c2ncccc12`, the Potency result in assay [1] and in assay [2] was “inactive” in each case.

Take `Cc1nc2c([nH]1)c(=O)n(C)c(=O)n2Cc1ccco1`: the Potency result in assay [1] and in assay [2] was “inactive” in each case.

With `Clc1ccc2cc3ccccc3cc2c1`, the Potency result in assay [1] and in assay [2] was “inactive” in each case.

On to `COc1cc(C(C)=O)ccc1OCCCN1CCC(c2noc3cc(F)ccc23)CC1`, for which the Potency entry in assay [1] and in assay [2] was “inactive” in each case.

With `O=C(c1ccc(O)cc1O)c1ccc(O)cc1O`, the Potency entry in assay [1] and in assay [2] was “inactive” throughout.

Take `OCCCCC(O)CO` (configuration not stated): the Potency entry in assay [1] and in assay [2] was “inactive” in each case.

`Nc1ccn([C@H]2CC[C@@H](CO)O2)c(=O)n1`: the Potency entry in assay [1] and in assay [2] was “inactive” throughout.

In the case of `c1cc[c]([Bi]([c]2ccccc2)[c]2ccccc2)cc1`, the Potency result in assay [1] and in assay [2] was “inactive” throughout.

Take `CCCCCCCCCCCCOCCO`: the Potency entry in assay [1] and in assay [2] was “inactive” in each case.

As for `COc1ccccc1[N+](=O)[O-]`, the Potency entry in assay [1] and in assay [2] was “inactive” in each case.

Turning to `CCC(Cc1c(I)cc(I)c(N)c1I)C(=O)O` (configuration not stated), the Potency result in assay [1] and in assay [2] was “inactive” in each case.

In the case of `COc1cc2ncnc(Nc3ccc(F)c(Cl)c3)c2cc1OCCCN1CCOCC1`, the Potency result in assay [1] and in assay [2] was “inactive” each time.

Consider `CN/C(=C\[N+](=O)[O-])NCCSCc1ccc(CN(C)C)o1`, for which the Potency result in assay [1] and in assay [2] was “inactive” in each case.

`Nc1ccc(O)c(N)c1`: the Potency result in assay [1] and in assay [2] was “inactive” in each case.

For `N[C@@H](Cc1c[nH]c2ccc(O)cc12)C(=O)O`, the Potency entry in assay [1] and in assay [2] was “inactive” each time.

Regarding `Cc1ccnc(NS(=O)(=O)c2ccc(N)cc2)n1`, the Potency entry in assay [1] and in assay [2] was “inactive” each time.

Turning to `CC(=O)c1ccc([N+](=O)[O-])cc1`, the Potency entry in assay [1] and in assay [2] was “inactive” throughout.

With `Cc1ccc(-n2[nH]c(C)c(N=Nc3cccc(-c4cccc(C(=O)O)c4)c3O)c2=O)cc1C`, the Potency result in assay [1] and in assay [2] was “inactive” throughout.

As for `CC(S)C(=O)NCC(=O)O` (configuration not stated), the Potency entry in assay [1] and in assay [2] was “inactive” throughout.

Consider `C[N+](C)(C)CC(O)CC(=O)[O-]` (configuration not stated), for which the Potency entry in assay [1] and in assay [2] was “inactive” each time.

For the compound `CCCOCCOCCO`, the Potency result in assay [1] and in assay [2] was “inactive” throughout.

Regarding `CCCCc1ccc(Cl)cc1`, the Potency result in assay [1] and in assay [2] was “inactive” each time.

With `COc1ccc(N=Nc2cc(C)c(N=Nc3ccc(S(=O)(=O)O)cc3)cc2OC)cc1`, the Potency result in assay [1] and in assay [2] was “inactive” throughout.

With `NNc1nc(-c2ccc(N)cc2)cs1`, the Potency entry in assay [1] and in assay [2] was “inactive” throughout.

Regarding `CCCCCC[C@@H](O)C/C=C\CCCCCCCC(=O)O`, the Potency entry in assay [1] and in assay [2] was “inactive” throughout.

Turning to `CCC(C(=O)OCCN1CCOC(c2ccccc2)C1C)c1ccccc1` (configuration not stated), the Potency entry in assay [1] and in assay [2] was “inactive” in each case.

In the case of `O=c1[nH][nH]c2ccccc12`, the Potency entry in assay [1] and in assay [2] was “inactive” throughout.

Turning to `Cc1sccc1Br`, the Potency result in assay [1] and in assay [2] was “inactive” throughout.

Consider `Oc1ccc(C(O)CNCCCCCCNCC(O)c2ccc(O)c(O)c2)cc1O` (configuration not stated), for which the Potency result in assay [1] and in assay [2] was “inactive” each time.

For `Cc1c(Cl)cccc1[N+](=O)[O-]`, the Potency entry in assay [1] and in assay [2] was “inactive” in each case.

Regarding `C=C(C)C(=O)OCCN(CC)CC`, the Potency entry in assay [1] and in assay [2] was “inactive” each time.

Turning to `Cc1ccc2c(c1)C(=O)OC2=O`, the Potency result in assay [1] and in assay [2] was “inactive” each time.

For the compound `CCN(CC)C(=S)SSC(=S)N(CC)CC`, the Potency result in assay [1] and in assay [2] was “inactive” each time.

For the compound `N[C@H]1CN(c2c(F)cc3c(=O)c(C(=O)O)cn(C4C[C@H]4F)c3c2Cl)CC12CC2` (some centres not stated), the Potency result in assay [1] and in assay [2] was “inactive” each time.

Turning to `COc1ccc(C)cc1`, the Potency entry in assay [1] and in assay [2] was “inactive” throughout.

For `C=CCCCCCCCCC(=O)OCCCC`, the Potency result in assay [1] and in assay [2] was “inactive” each time.

Consider `O=C(O)C(=O)Cc1ccccc1`, for which the Potency result in assay [1] and in assay [2] was “inactive” throughout.

For the compound `CCn1c2ccccc2c2cc(N)ccc21`, the Potency result in assay [1] and in assay [2] was “inactive” throughout.

With `CC(C)(C)N(CCO)CCO`, the Potency result in assay [1] and in assay [2] was “inactive” throughout.

Regarding `CN1CCN(c2c(F)cc3c(=O)c(C(=O)O)cn(CCF)c3c2F)CC1`, the Potency result in assay [1] and in assay [2] was “inactive” in each case.

Regarding `CC(C)C1CCC(C(=O)N[C@H](Cc2ccccc2)C(=O)O)CC1` (some centres not stated), the Potency result in assay [1] and in assay [2] was “inactive” throughout.

Turning to `CC(Cc1ccc(O)c(O)c1)C(C)Cc1ccc(O)c(O)c1` (configuration not stated), the Potency result in assay [1] and in assay [2] was “inactive” each time.

Take `CC(C)c1ccc(C(C)C)cc1`: the Potency result in assay [1] and in assay [2] was “inactive” each time.

`C[C@H](NC(CCc1ccccc1)C(=O)O)C(=O)N1CCC[C@H]1C(=O)O` (some centres not stated): the Potency entry in assay [1] and in assay [2] was “inactive” in each case.

As for `CCOc1ccc(Cc2nccc3cc(OCC)c(OCC)cc23)cc1OCC`, the Potency result in assay [1] and in assay [2] was “inactive” in each case.
